According to PubChem BioAssay (Tox21):
Results filed as inconclusive are left out. Activity calls are given as the source filed them. Unless noted, calls follow the shape of the dose curve; as a rule, active = well fitted curve in the direction sought with a large enough effect in the repeat runs; inconclusive = weak or mixed curves; inactive = no such curve, though single readings can be large; an effect the other way counts as inactive or inconclusive.

Legend:
[1] = tested on: thyroid hormone receptor (rat, GH3 cells); assay: qHTS assay to identify small molecule agonists of the thyroid receptor (TR) signaling pathway (AID 743066; calls by dose curve)
[2] = biological target: Estrogen receptor (Homo sapiens) (UniProt P03372); assay: qHTS assay to identify small molecule antagonists of the estrogen receptor alpha (ER-alpha) signaling pathway (AID 743069; active = well fitted curve in the direction sought with a large enough effect in the signal ratio in the repeat runs, not every such curve was filed as active; the % refers to the signal ratio)
Outline: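 Screening used a UAS-driven beta-lactamase reporter integrated into HEK293 cells expressing ER-alpha, stimulated with 17beta-estradiol alongside test compounds over 18 hr at 37C; signal came from LiveBLAzer B/G FRET fluorescence.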

[3] = qHTS assay to identify small molecule antagonists of the estrogen receptor alpha (ER-alpha) signaling pathway - cell viability counter screen (AID 743074; calls by dose curve; also: nearly all actives have a fitted effect of over 45% in size)
[4] = biological target: Estrogen receptor (Homo sapiens) (UniProt P03372); assay: qHTS assay to identify small molecule agonists of the estrogen receptor alpha (ER-alpha) signaling pathway (AID 743075; calls by dose curve)
[5] = biological target: Estrogen receptor (Homo sapiens) (UniProt P03372); assay: qHTS assay to identify small molecule agonists of the estrogen receptor alpha (ER-alpha) signaling pathway using the BG1 cell line (AID 743079); also: nearly all actives have a fitted effect of over 20% in size
[6] = qHTS assay to identify small molecule antagonists of the estrogen receptor alpha (ER-alpha) signaling pathway using the BG1 cell line - cell viability counter screen (AID 743081);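 also: compound given together with 17beta-estradiol as the ER stimulus; nearly all actives have a fitted effect of over 45% in size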; also: potency is read from the fitted curve at half-maximal effect
[7] = biological target: Aromatase (Homo sapiens) (UniProt P11511); assay: qHTS assay to identify aromatase inhibitors (AID 743083); also: series mostly up to about 70 µM; nearly all actives have a fitted effect of over 55% in size
[8] = biological target: Aryl hydrocarbon receptor (Homo sapiens) (UniProt P35869); assay: qHTS assay to identify small molecule that activate the aryl hydrocarbon receptor (AhR) signaling pathway (AID 743085); also: nearly all actives have a fitted effect of over 15% in size; also: potency is read from the fitted curve at half-maximal effect;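 as to activation: HG2L7.5c1 human HepG2 liver cells with stably integrated DRE-driven firefly reporter; series mostly up to about 70 µM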
Outline: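 Steps: seed HepG2-AhR-luc cells; allow 5 h at 37C; pin-transfer test compound or vehicle; incubate 24 h at 37C; add viability dye (30 min, 37C) and read fluorescence; add luciferase substrate (30 min, RT) and read luminescence.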

[9] = biological target: Peroxisome proliferator-activated receptor gamma (Homo sapiens) (UniProt P37231); assay: qHTS assay to identify small molecule agonists of the peroxisome proliferator-activated receptor gamma (PPARg) signaling pathway (AID 743094; active = well fitted activation curve with a large enough effect in the signal ratio in the repeat runs, not every such curve was filed as active; the % refers to the signal ratio)
Outline: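 Cell-based bla reporter, HEK293H background, PPARg-driven UAS. Pre-incubation 5 h, 37C, 5% CO2. Compound 17 h, 37C. Substrate 1 h RT; fluorescence.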

[10] = qHTS assay to identify small molecule antagonists of the peroxisome proliferator-activated receptor gamma (PPARg) signaling pathway - cell viability counter screen (AID 743194); conditions: Potency: co-treated with 50 nM rosiglitazone; also: nearly all actives have a fitted effect of over 55% in size
Outline: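 PPARg-UAS-bla HEK293H cells were plated, rested 5 h at 37 C, then treated with compounds plus rosiglitazone (50 nM final) for 17 h at 37 C; viability was then read by CellTiter-Glo luminescence after 30 min at room temperature.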

[11] = qHTS assay for small molecule agonists of the antioxidant response element (ARE) signaling pathway - cell viability counter screen (AID 743203; calls by dose curve; also: nearly all actives have a fitted effect of over 55% in size)
Outline: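 Measured in the same wells as the beta-lactamase ARE reporter, this read-out is CellTiter-Glo luminescence from HepG2 ARE-bla cells given compounds for 16 hrs.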

[12] = qHTS assay for small molecule activators of the heat shock response signaling pathway (AID 743210; active = well fitted activation curve with a large enough effect in the signal ratio in the repeat runs, with a control signal flat, not every such curve was filed as active; the % refers to the signal ratio;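 also: HeLa cells with beta-lactamase reporter driven by heat shock elements; series mostly up to about 63 µM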)
Outline: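 Activation of heat shock element-controlled beta-lactamase expression is measured in HeLa cells by LiveBLAzer FRET fluorescence, with compound exposure lasting 5 h at 37 C and substrate loading 2.5 h at room temperature.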

[13] = qHTS assay to identify small molecule agonists of the peroxisome proliferator-activated receptor delta (PPARd) signaling pathway - cell viability counter screen (AID 743211); also: nearly all actives have a fitted effect of over 55% in size
Outline: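 Viability of GeneBLAzer PPARd UAS-bla HEK293H cells was assessed after 17 h compound incubation at 37C, using CellTiter-Glo reagent added after the reporter read and luminescence recorded 30 min later.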

[14] = qHTS assay for small molecule agonists of the antioxidant response element (ARE) signaling pathway (AID 743202; active = well fitted activation curve with a large enough effect in the signal ratio in the repeat runs, not every such curve was filed as active; the % refers to the signal ratio; also: potency is read from the fitted curve at half-maximal effect)
Outline: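 Steps: seed ARE-bla HepG2 cells (2,000/well); incubate 5 h at 37 C; add compounds by pin tool; incubate 16 h at 37 C; add FRET substrate; read fluorescence after 2 h at RT.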

[15] = qHTS assay for small molecule activators of the heat shock response signaling pathway - cell viability counter screen (AID 743209); also: nearly all actives have a fitted effect of over 50% in size
Outline: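 Same-well multiplex: after 2.5 h room-temperature incubation with LiveBLAzer B/G substrate and fluorescence reading, CellTiter-Glo reagent was added to HSE-bla HeLa cells that had received compound for 5 h at 37 C; luminescence read after 30 min.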

[16] = qHTS assay to identify small molecule antagonists of the estrogen receptor alpha (ER-alpha) signaling pathway using the BG1 cell line (AID 743080; calls by dose curve;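 also: BG1 cells stimulated with 17beta-estradiol alongside compound; series mostly up to about 70 µM; nearly all actives have a fitted effect of over 25% in size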)
Outline: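 BG1-Luc-4E2 cells (endogenous full-length ER-alpha, stable 4×ERE-luciferase) were starved 5 days in phenol-red-free medium with 10% charcoal-stripped FBS, plated 24 h, then given compound plus 17beta-estradiol for 21.5 h at 37 C; ONE-Glo luminescence read after 30 min.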

[17] = qHTS assay to identify aromatase inhibitors - cell viability counter screen (AID 743084)
[18] = qHTS assay to identify small molecule that activate the aryl hydrocarbon receptor (AhR) signaling pathway - cell viability counter screen (AID 743086);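 also: HepG2 liver cells carrying the AhR DRE luciferase reporter; series mostly up to about 70 µM; nearly all actives have a fitted effect of over 45% in size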
Outline: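 HepG2-AhR-luc (HG2L7.5c1) cells, 4000/well, were preincubated 5 h at 37C, exposed to compound in qHTS format for 24 hr at 37C, then given CellTiter-Fluor for 30 min; viability was read as fluorescence in the reporter wells.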

[19] = biological target: Peroxisome proliferator-activated receptor gamma (Homo sapiens) (UniProt P37231); assay: qHTS assay to identify small molecule antagonists of the peroxisome proliferator-activated receptor gamma (PPARg) signaling pathway (AID 743191; calls by dose curve; also: series mostly up to about 63 µM; nearly all actives have a fitted effect of over 30% in size)
Outline: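 GeneBLAzer PPARg UAS-bla HEK293H cells carrying a UAS-driven beta-lactamase reporter were plated at 3000 cells/well, preincubated 5 h at 37C, then given compound for 17 h at 37C; LiveBLAzer B/G FRET substrate was read after 1 h at room temperature.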

Measured: Potency

Sequence of Aromatase (Homo sapiens) (P11511 whole entry, looked up): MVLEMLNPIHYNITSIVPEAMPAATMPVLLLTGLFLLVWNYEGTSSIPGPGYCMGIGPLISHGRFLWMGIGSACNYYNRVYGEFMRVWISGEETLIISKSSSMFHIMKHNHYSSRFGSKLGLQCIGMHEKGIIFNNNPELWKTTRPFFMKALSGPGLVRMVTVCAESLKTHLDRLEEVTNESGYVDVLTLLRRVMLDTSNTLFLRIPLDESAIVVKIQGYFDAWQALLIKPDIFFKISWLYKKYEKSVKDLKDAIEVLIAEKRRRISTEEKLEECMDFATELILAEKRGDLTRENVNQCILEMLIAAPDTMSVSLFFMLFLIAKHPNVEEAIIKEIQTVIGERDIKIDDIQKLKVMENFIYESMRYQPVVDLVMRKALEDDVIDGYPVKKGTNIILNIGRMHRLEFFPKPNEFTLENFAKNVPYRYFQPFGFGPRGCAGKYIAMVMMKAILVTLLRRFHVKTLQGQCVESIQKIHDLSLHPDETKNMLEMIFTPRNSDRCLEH
Sequence of Aryl hydrocarbon receptor (Homo sapiens) (P35869 whole entry, looked up): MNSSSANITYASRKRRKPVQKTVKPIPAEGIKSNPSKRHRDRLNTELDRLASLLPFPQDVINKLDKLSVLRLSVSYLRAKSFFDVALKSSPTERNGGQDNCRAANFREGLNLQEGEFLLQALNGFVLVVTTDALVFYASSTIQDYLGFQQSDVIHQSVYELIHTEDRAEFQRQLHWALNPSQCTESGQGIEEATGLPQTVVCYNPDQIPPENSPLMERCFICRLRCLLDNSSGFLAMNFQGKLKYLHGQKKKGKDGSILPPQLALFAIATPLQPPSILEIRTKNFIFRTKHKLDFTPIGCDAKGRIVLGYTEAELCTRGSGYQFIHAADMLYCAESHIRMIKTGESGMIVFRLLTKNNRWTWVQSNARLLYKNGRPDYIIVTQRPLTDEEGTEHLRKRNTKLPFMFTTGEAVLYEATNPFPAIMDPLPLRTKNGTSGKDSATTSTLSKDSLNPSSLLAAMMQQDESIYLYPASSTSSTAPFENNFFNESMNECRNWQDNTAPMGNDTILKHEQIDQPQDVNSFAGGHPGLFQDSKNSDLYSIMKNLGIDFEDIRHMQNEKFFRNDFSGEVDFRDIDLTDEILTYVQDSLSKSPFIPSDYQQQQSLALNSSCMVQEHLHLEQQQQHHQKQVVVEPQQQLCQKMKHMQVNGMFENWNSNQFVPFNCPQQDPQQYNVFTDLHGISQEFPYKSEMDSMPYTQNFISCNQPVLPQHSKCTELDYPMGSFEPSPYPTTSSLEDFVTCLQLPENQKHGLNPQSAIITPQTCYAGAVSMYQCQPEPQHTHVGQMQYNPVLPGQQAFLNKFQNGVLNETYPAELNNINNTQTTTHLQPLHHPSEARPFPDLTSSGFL
Sequence of Peroxisome proliferator-activated receptor gamma (Homo sapiens) (P37231 whole entry, looked up): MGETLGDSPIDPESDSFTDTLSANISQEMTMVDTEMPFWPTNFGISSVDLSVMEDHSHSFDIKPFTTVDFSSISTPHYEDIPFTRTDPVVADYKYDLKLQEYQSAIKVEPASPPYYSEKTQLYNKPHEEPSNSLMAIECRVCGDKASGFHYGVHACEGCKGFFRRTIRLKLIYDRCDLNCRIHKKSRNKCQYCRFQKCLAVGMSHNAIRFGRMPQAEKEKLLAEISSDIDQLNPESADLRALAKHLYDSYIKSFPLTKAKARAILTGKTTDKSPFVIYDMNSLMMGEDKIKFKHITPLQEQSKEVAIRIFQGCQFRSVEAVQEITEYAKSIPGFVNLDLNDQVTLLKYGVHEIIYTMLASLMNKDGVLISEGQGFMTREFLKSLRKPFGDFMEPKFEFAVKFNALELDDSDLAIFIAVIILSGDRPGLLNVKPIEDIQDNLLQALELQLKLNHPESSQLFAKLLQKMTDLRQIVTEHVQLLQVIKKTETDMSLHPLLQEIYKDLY
Sequence of Estrogen receptor (Homo sapiens) (P03372 whole entry, looked up): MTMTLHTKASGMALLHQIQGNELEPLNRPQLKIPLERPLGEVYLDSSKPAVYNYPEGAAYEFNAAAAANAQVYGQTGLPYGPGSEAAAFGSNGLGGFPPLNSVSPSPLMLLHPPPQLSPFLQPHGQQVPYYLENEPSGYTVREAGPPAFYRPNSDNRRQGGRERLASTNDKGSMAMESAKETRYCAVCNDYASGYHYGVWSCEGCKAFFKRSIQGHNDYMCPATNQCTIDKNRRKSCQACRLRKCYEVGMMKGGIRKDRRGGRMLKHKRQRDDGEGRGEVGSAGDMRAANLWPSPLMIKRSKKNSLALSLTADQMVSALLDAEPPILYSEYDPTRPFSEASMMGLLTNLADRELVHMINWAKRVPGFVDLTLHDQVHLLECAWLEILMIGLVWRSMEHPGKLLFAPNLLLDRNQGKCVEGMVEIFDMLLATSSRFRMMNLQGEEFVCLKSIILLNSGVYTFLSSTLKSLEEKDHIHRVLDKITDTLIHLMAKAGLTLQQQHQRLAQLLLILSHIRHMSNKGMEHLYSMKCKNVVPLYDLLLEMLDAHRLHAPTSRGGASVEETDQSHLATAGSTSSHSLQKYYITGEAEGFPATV

CC1CC(CC2CCC(N)C(C)C2)CCC1N (stereo not drawn)
active: [6] 31.1 µM
not listed: [14] | [15] | [16] | [17] | [18] | [19]
inactive: all other assays above

CCCCc1c(C)nc(NCC)nc1OS(=O)(=O)N(C)C
active: [14] 27.3 µM
inactive: [1] | [2] | [3] | [4] | [7] | [10] | [11] | [15] | [12] | [13]

CCCCCCCCCCOC(=O)c1ccccc1C(=O)OCCCCCCCCCC
not listed: [1] | [2] | [9] | [19]
inactive: all other assays above

C=CC(=O)OC(C)(C)C
not listed: [1] | [2] | [4] | [5] | [8] | [16]
inactive: all other assays above

CCOP(=S)(OCC)Oc1cc(Cl)c(Br)cc1Cl
active: [8] 9.69 µM
not listed: [1] | [2] | [5] | [10] | [13]
inactive: all other assays above

ClCCCCBr
not listed: [1] | [2] | [4] | [5] | [15] | [16]
inactive: all other assays above

CCO[C@H]1O[C@@H]2OC3(C)CC[C@H]4[C@H](C)CC[C@@H]([C@H]1C)[C@@]24OO3
inactive: [19] | [10] | [11] | [15] | [12] | [13]

S=C=NCc1ccccc1
active: [14] 24.6 µM
inactive: [3] | [6] | [7] | [17] | [8] | [18] | [13]
